Many of the other results were omitted from the sample, so hits are more common in it than they were.
TTR transcr act: TTR transcription activators in neuroblastoma reporter cells, primary screen, cell-based, luminescence, SH-SY5Y, TTR promoter Gaussia luciferase; 100% = recombinant luciferase protein wells; activation, % at 16.7 µM; 1.3% of 92,000 active; AID 1117267, 2014;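 active = activation above the mean of all tested compounds plus 3 SD, cut at about 9.5% in these data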;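 also: cells exposed to compounds for one day before reading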
HuH7 TTR inh: TTR promoter reporter inhibitors in hepatoma cells, counter-screen for TTR transcription activator project, cell-based, luminescence, HuH7 hepatoma | shares compounds with TTR transcr act | HuH7 TTR promoter-Gaussia luciferase reporter | inhibition, % at 16.7 µM | 4% of 1,100 active;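 active = average inhibition above the solvent-only control wells' mean plus 3 SD, cut at about 15% in these data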;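 also: inhibitors lower well luminescence so higher value means more inhibition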
TTR act confirm: TTR transcription activators, retest, confirmation, cell-based, luminescence, SH-SY5Y, triplicate; shares compounds with TTR transcr act; SHSY5Y TTR promoter Gaussia luciferase; 100% = purified Lucia enzyme wells, no cells; activation, % at 16.7 µM; 1,100 tested, under 10 active; AID 1117280, 2014;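 active = mean activation above a set limit taken from the earlier primary screen, cut at about 11% in these data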
Numbers stand for hits.

Screening CCOc1ccc(OCC)c(NC(=O)C2CCCN(S(=O)(=O)c3ccc(C)cc3)C2)c1 (stereo not drawn) returned TTR transcr act inactive.
For CC(=O)N1C[C@H]2CON(C)[C@H]2C[C@H]1c1cccc(N2CCOCC2)c1 the results were TTR transcr act inactive.
`COC(=O)c1sccc1NC(=O)Nc1cccc(OC)c1` gave TTR transcr act 10.0, HuH7 TTR inh inactive and TTR act confirm inactive.
For C=CCN1C(=O)CN=C1Nc1cc(C)cc(C)c1 the results were TTR transcr act inactive.
For CCOc1ccc2nc(NC(=O)CSc3nc(SC)ns3)sc2c1 the results were TTR transcr act 20, HuH7 TTR inh inactive and TTR act confirm inactive.
COC(=O)[C@H]1[C@@H](C)N(CCc2cc(OC)c(OC)c(OC)c2)C(=O)N[C@H]1c1ccccc1 was read as TTR transcr act inactive.
For CC(=O)Nc1ccc(S(=O)(=O)N2CCN(Cc3ccccc3[N+](=O)[O-])CC2)cc1 the results were TTR transcr act inactive.
Cc1cc(NC(=O)C(C)SCC(=O)OC(C)C(=O)Nc2cccc(C#N)c2)no1 (stereo not drawn) was read as TTR transcr act inactive.
`O=C(NNc1nc2ccccc2nc1C(F)(F)F)c1ccccc1` gave TTR transcr act 10, HuH7 TTR inh inactive and TTR act confirm inactive.
For CCOC(=O)c1sc2nc(CSc3ccccc3Cl)[nH]c(=O)c2c1C the results were TTR transcr act inactive.
`CN(C)C(=O)CSc1n[nH]c(=O)[nH]c1=O` gave TTR transcr act inactive.
Screening CCCCN=C(Nc1ccc(Cl)cc1)c1cccnc1 returned TTR transcr act inactive.
O=C(CN1C(=O)NC2(CCCC2)C1=O)NC(c1ccccc1)c1ccccc1 was read as TTR transcr act inactive.
Screening CC(=O)NC1(C(F)(F)F)C(=O)N(Cc2ccccc2)C2=C1C(=O)CC(C)(C)C2 (stereo not drawn) returned TTR transcr act inactive.
For CCOc1c2ccc(C(=O)NCCc3ccc(C)cc3)cc2nn1CC the results were TTR transcr act inactive.
Screening O=C(c1cc(C2CC2)nn1-c1ccccc1)N1CCN(c2ncc(C(F)(F)F)cc2Cl)CC1 returned TTR transcr act inactive.
COc1ccc(CCn2c(=O)[nH]c3cc(C(=O)NCCN4CCOCC4)ccc3c2=O)cc1OC was read as TTR transcr act inactive.
`O=C(Cc1ccc(NC(=O)C2CCCN(C(=O)C3CCCCC3)C2)cc1)Nc1cccc(C(=O)N2CCCC2)c1` (stereo not drawn) gave TTR transcr act inactive.
COc1ccc(S(=O)(=O)NC(N)=NCCc2ccc(OC)c(OC)c2)cc1C was read as TTR transcr act 12, HuH7 TTR inh inactive and TTR act confirm inactive.
`CC1(C)Cc2nc3[nH]c(=S)[nH]c(=O)c3cc2CO1` gave TTR transcr act inactive.
For CC(=O)N1c2ccccc2NC2=C(C(=O)CCC2)C1c1cccnc1 (stereo not drawn) the results were TTR transcr act inactive.
Screening O=c1c2ccccc2sc2nc(C3CCCCC3)n(Cc3ccco3)c(=O)c12 returned TTR transcr act 17, HuH7 TTR inh inactive and TTR act confirm inactive.
Screening O=C(NC1CCCCC1)c1ccc([N+](=O)[O-])cc1 returned TTR transcr act inactive.
For O=C(NCCCc1ccccc1)c1ccc(Br)o1 the results were TTR transcr act inactive.
S=c1[nH]nc(COc2ccccc2)n1/N=C/C=C/c1ccccc1 was read as TTR transcr act 20, HuH7 TTR inh inactive and TTR act confirm inactive.
For COc1ccc(-n2c(=O)c3ccccc3c3ccccc3c2=O)c(OC)c1 the results were TTR transcr act inactive.
COc1ccc(NC(=O)C2CCCN(S(=O)(=O)c3ccc4c(c3)oc(=O)n4C)C2)cc1OC (stereo not drawn) was read as TTR transcr act inactive.
O=C(COc1ccccc1)N=C1SC2CS(=O)(=O)CC2N1c1ccccc1 (stereo not drawn) was read as TTR transcr act inactive.
COc1ccc(-n2c(C)cc(C=O)c2C)cc1Cl was read as TTR transcr act inactive.
Screening CC(C)C(C)(C#N)NC(=O)CSc1ncnc2sc(-c3ccccc3)cc12 (stereo not drawn) returned TTR transcr act inactive.
For CCOc1ccc(C(=O)O/N=C(\N)c2ccc([N+](=O)[O-])cc2)cc1OCC the results were TTR transcr act inactive.
For CN1CCN(c2ccc(C(=O)c3cn(-c4ccc(F)c(Cl)c4)nn3)cc2)CC1 the results were TTR transcr act inactive.
`CCC1(CC)C(=O)N=C2c3ccccc3C(=O)N21` gave TTR transcr act 47.8, HuH7 TTR inh inactive and TTR act confirm inactive.
Cc1cc(C)c(NC(=O)COC(=O)C23CC4CC(CC(O)(C4)C2)C3)c(Cl)c1 was read as TTR transcr act inactive.
For COc1ccc(CCNC(=O)Cn2nnc(-c3ccccc3F)n2)cc1OC the results were TTR transcr act inactive.
CCn1ncc(/C=N\NC(=O)c2csc3ccccc23)c1C was read as TTR transcr act 15.3, HuH7 TTR inh 18.3 and TTR act confirm inactive.
Screening O=S(=O)(c1c(Cl)sc(Cl)c1Br)N1CCCC1 returned TTR transcr act inactive.
O=C(c1ccco1)N1CCN(C(c2ccc(F)cc2)c2nnnn2CC2CCCO2)CC1 (stereo not drawn) was read as TTR transcr act 10.6, HuH7 TTR inh inactive and TTR act confirm inactive.
For Cc1ccc(-c2nc(=S)c3c(n2CCN2CCOCC2)CC(C)(C)OC3)cc1 the results were TTR transcr act inactive.
Screening O=C(CN1C(=O)CSc2ccc(S(=O)(=O)N3CCCCC3)cc21)NCc1cccnc1 returned TTR transcr act 11, HuH7 TTR inh inactive and TTR act confirm inactive.
For COc1ccc(-n2nc(C(=O)NCC(=O)NCc3ccco3)c3ccccc3c2=O)cc1 the results were TTR transcr act inactive.
`CSc1nc2ccc3nc(NC(=O)C4COc5ccccc5O4)sc3c2s1` (stereo not drawn) gave TTR transcr act inactive.
`O=C1Nc2ccc(S(=O)(=O)NCc3ccco3)c3cccc1c23` gave TTR transcr act inactive.
`CC1=C(C(=O)N(C(C)C)C(C)C)CC(CC(=O)NCCCN(C)C)C(=O)N1Cc1ccccc1` (stereo not drawn) gave TTR transcr act inactive.
`Cc1nc(NCCCn2ccnc2)c2oc3ccccc3c2n1` gave TTR transcr act 49, HuH7 TTR inh inactive and TTR act confirm inactive.
Screening O=C(CN1C(=O)CCSc2ccc(S(=O)(=O)N3CCCC3)cc21)NCc1ccccc1Cl returned TTR transcr act inactive.
For Cc1ccc(CSC2=NCCN2S(=O)(=O)c2ccccc2)cc1 the results were TTR transcr act inactive.
Screening COc1ccc(-c2ccc(-c3noc(-c4ccc(OC)c(OC)c4)n3)c(OC)n2)cc1 returned TTR transcr act inactive.
`C=CCNC(=S)/C(=C(\[O-])c1ccc(Cl)cc1)[n+]1ccccc1` gave TTR transcr act inactive.
Cc1ccc(F)cc1C(=O)N1CCCC(c2cc(C(=O)Nc3ccccc3)no2)C1 (stereo not drawn) was read as TTR transcr act inactive.
O=C(Nc1ccc(Cl)cc1)C1Cc2c(-c3ccc(Cl)cc3)ccnc2O1 (stereo not drawn) was read as TTR transcr act inactive.
Screening Cc1ccccc1N1C(=O)c2ccccc2NC1c1ccncc1 (stereo not drawn) returned TTR transcr act inactive.
